The compounds below were run on FLX1 + dox-induced PRKAR1A G325D (assay: difference in log2 fold change of viability vs plate median (dox-induced PRKAR1A G325D minus uninduced); higher = compound less effective when PKA is inhibited). Settings: concentration: not stated (2 or 5 uM); 5 days.
Protocol: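 For each plate a log2 fold change vs the plate median was derived, and the values without dox were subtracted from those with dox, averaged over three biological replicates.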

| Structure (SMILES) | difference in log2 fold change of viability |
| --- | --- |
| CC(C)(C)c1cc(C=C(C#N)C#N)cc(C(C)(C)C)c1O [Tyrphostin 9] | 0.375 |
| Cc1ccccc1-n1c(Cn2ncc3c(N)ncnc32)nc2cccc(C)c2c1=O | -0.0566 |
| CCN1CCN(C(=O)Cc2ccc(Nc3ncc(F)c(Nc4ccc(C(=O)Nc5ccccc5Cl)cc4)n3)cc2)CC1 [Aurora A Inhibitor I] | -0.138 |
| O=c1[nH]c2ccc(Cl)cc2c(N[C@@H]2CN3CCC2CC3)c1-c1nc2ccccc2[nH]1 | -0.0624 |
| CC(C)(C)c1cc(C=C(C#N)C#N)cc(Br)c1O | 0.78 |
| Cn1cc(C2=C(c3cn(C4CCN(Cc5ccccn5)CC4)c4ccccc34)C(=O)NC2=O)c2ccccc21 | -0.214 |

— the supplement of paper PMC9925115
